# Structures can show the parent of a compound that is named as a salt. ± gives the standard deviation.
# Key:
# Jurkat [1] = assay: mean cell size (FSC-A) relative to DMSO control (fraction of control); higher = larger cells; conditions: 48 h
# Procedure, shortened: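 Jurkat cells at 600 cells/µl were incubated for 1 h and then treated for 48h with the Enzo Screen-Well FDA Approved Drug Library v2.0 at 25µM, with DMSO at 0.9% (v/v) final. Compounds that reduced counts below 20% of controls were retested in 10-fold dilutions down to 25nM. Cell count and mean cell size, taken as forward scatter area, were measured by flow cytometry relative to solvent-only controls. Each plate carried 6-12 controls, and values are means of 3 biological replicates.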
# Jurkat [2] = assay: cell count relative to DMSO control (fraction of control); higher = more cells (less growth inhibition); conditions: 48 h
Compound,mean cell size (Jurkat [1]),cell count (Jurkat [2])
O=C1CCc2cc(OCCCCc3nnnn3C3CCCCC3)ccc2N1 [Cilostazol] (concentration: 25 µM),0.98 ± 0.044,0.819 ± 0.12
Cc1nnc(C(=O)NC(C)(C)c2nc(C(=O)NCc3ccc(F)cc3)c(O)c(=O)n2C)o1 [Raltegravir] (concentration: 25 µM),0.9483 ± 0.0067,0.569 ± 0.11
CC(C)/N=c1\cc2n(-c3ccc(Cl)cc3)c3ccccc3nc-2cc1Nc1ccc(Cl)cc1 [Clofazimine] (concentration: 2.5 µM),0.952 ± 0.03,0.695 ± 0.066
CCCSc1ccc2[nH]c(NC(=O)OC)nc2c1 [Albendazole] (concentration: 2.5 µM),1.32 ± 0.11,0.209 ± 0.012
Nc1nc(Cl)nc2c1ncn2[C@H]1C[C@H](O)[C@@H](CO)O1 [Cladribine] (concentration: 250 nM),1.17 ± 0.034,0.268 ± 0.024
O=C1C(=O)c2ccccc2C(O)=C1C1CCC(c2ccc(Cl)cc2)CC1 (stereo not drawn) [Atovaquone] (concentration: 25 µM),0.91 ± 0.015,0.462 ± 0.039
COc1ccccc1OCC(O)CN1CCN(CC(=O)Nc2c(C)cccc2C)CC1 (stereo not drawn) [Ranolazine·2HCl] (concentration: 25 µM),0.987 ± 0.031,0.979 ± 0.084
OCCOCCN1CCN(C(c2ccccc2)c2ccc(Cl)cc2)CC1 (stereo not drawn) [Hydroxyzine Dihydrochloride] (concentration: 25 µM),0.948 ± 0.021,0.968 ± 0.063
NCCCCCC(=O)O [Aminocaproic Acid] (concentration: 25 µM),0.976 ± 0.05,0.853 ± 0.1
O=C(O)C[C@H](O)C[C@H](O)/C=C/c1c(C2CC2)nc2ccccc2c1-c1ccc(F)cc1 [Pitavastatin Calcium] (concentration: 25 µM),0.9938 ± 0.0093,0.647 ± 0.065
CCC(=O)O[C@]1(C(=O)SCF)[C@H](C)C[C@H]2[C@@H]3C[C@H](F)C4=CC(=O)C=C[C@]4(C)[C@@]3(F)[C@@H](O)C[C@@]21C [Fluticasone Propionate] (concentration: 25 µM),0.967 ± 0.015,1.06 ± 0.053
CCCCC[C@H](O)/C=C/[C@H]1[C@H](O)CC(=O)[C@@H]1CCCCCCC(=O)O [Alprostadil] (concentration: 25 µM),0.872 ± 0.0094,0.73 ± 0.12
NC(=O)N[C@@H](CCC(=O)O)C(=O)O [Carglumic Acid] (concentration: 25 µM),0.936 ± 0.037,0.806 ± 0.1
CN(CCOc1ccc(CC2SC(=O)NC2=O)cc1)c1ccccn1 (stereo not drawn) [Rosiglitazone] (concentration: 25 µM),0.996 ± 0.063,0.718 ± 0.069
Cc1cc(C)cc(OCC2CNC(=O)O2)c1 (stereo not drawn) [Metaxalone] (concentration: 25 µM),0.998 ± 0.054,0.853 ± 0.17
CC(=O)/N=c1/sc(S(N)(=O)=O)nn1C [Methazolamide] (concentration: 25 µM),1.02 ± 0.035,0.925 ± 0.091
CC(C)(C)C(=O)OCOP(=O)(COCCn1cnc2c(N)ncnc21)OCOC(=O)C(C)(C)C [Adefovir Dipivoxil] (concentration: 25 µM),1.3 ± 0.043,0.23 ± 0.019
CCc1nn(CCCN2CCN(c3cccc(Cl)c3)CC2)c(=O)n1CCOc1ccccc1 [Nefazodone·HCl] (concentration: 25 µM),0.924 ± 0.015,0.601 ± 0.02
Cc1cccn2c(=O)c(-c3nnn[nH]3)cnc12 [Pemirolast Potassium] (concentration: 25 µM),0.938 ± 0.024,0.756 ± 0.11
